# Bioassay records: PubChem BioAssay, The Scripps Research Institute Molecular Screening Center
# M1 ag: activates human CHRM1 receptor; CHO-K1 hM1, Fluo-8 calcium fluorescence, agonist mode; 0% DMSO, 100% acetylcholine EC100; activation, % at 3 µM; 360,000 tested, 0.33% active;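 active = activation above the run's mean compound activation plus 3 SD, cut at about 16% in these data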;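 note: peak over basal fluorescence ratio within a 140 s kinetic read after compound addition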
# Target sequence (P11229 whole entry, looked up): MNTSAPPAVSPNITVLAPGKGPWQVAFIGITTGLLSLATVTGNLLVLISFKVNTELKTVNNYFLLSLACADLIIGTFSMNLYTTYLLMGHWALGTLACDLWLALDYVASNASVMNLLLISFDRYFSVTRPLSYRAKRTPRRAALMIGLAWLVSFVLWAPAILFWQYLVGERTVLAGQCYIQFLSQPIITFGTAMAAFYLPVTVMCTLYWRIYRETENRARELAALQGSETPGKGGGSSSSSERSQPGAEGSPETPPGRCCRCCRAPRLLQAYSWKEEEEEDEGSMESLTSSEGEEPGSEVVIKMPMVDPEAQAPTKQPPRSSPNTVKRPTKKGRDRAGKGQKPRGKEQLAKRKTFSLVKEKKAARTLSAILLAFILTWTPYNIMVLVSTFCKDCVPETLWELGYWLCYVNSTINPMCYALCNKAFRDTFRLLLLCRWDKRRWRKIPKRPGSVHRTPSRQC
# CHO-K1 Ca antag: nonselective inhibitor or artifact in parental CHO-K1 cells | ATP-induced calcium, Fluo-8 fluorescence | inhibition, % at 3 µM | AID 602250 | 360,000 tested, 0.6% active;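 active = inhibition above a per-plate cutoff, the plate's mean sample inhibition plus 3 SD, cut at about 24% in these data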;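 note: 0% = DMSO plus EC80 ATP and 100% = DMSO alone without ATP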
# CHO-K1 Ca PAM: counter-screen for M1 PAMs: effect in parental CHO-K1 cells; activation, % at 3 µM; 360,000 tested, 0.02% active; AID 602247; ATP EC20, Fluo-8 calcium fluorescence; 0% at ATP EC20, 100% at ATP max;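 active = activation above the run cutoff, the mean activation of all test compounds plus 3 SD, cut at about 40% in these data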;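 note: peak over basal fluorescence ratio in a 140 s read after ATP addition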
# M1 ag parental: M1 agonist counterscreen hit in parental CHO-K1 cells; Fluo-8 calcium fluorescence; scaled to maximal ATP response, vehicle zero; activation, % at 3 µM; 360,000 tested, 0.48% active; AID 602248; in the data active = activation above about 15%;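 note: untransfected CHO-K1 host cells lacking M1 receptor as counterscreen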
# M1 antag: blocks human M1 muscarinic receptor | P11229 | CHO-K1 hM1, Fluo-8 calcium fluorescence, ACh EC80 antagonist | inhibition, % at 3 µM | 360,000 tested, 1.3% active | AID 588852;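 active = percent inhibition above its own plate's cutoff, namely the mean of that plate's compound wells plus 3 SD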;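 note: peak over basal fluorescence ratio during 140 s after agonist addition; 0% = ACh EC80 plus DMSO and 100% = DMSO alone without agonist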
# CHRM1 PAM: human CHRM1 positive allosteric modulation; CHO-K1 hM1, Fluo-8 calcium fluorescence, ACh EC20; 0% = ACh EC20, 100% = maximal ACh; activation, % at 3 µM; 360,000 tested, 0.088% active; AID 588819; in the data active = activation above about 19%, passing the limit was not always enough
# Active calls of the source: *; . = not tested or not shown. Rows were chosen to be rich in hits. Some 2.3% of all compounds tested hit in one or more screens of this group.
SMILES,M1 ag,CHO-K1 Ca antag,CHO-K1 Ca PAM,M1 ag parental,M1 antag,CHRM1 PAM
O=C(NCc1ccccc1)c1nccnc1CO,0,0,8,1,-13,10
CCN(c1ccccc1)S(=O)(=O)c1ccc(C(=O)NCC(=O)Nc2ccc(F)c(F)c2F)cc1,0,-3,15,6,1,-4
O=C1CCC(=O)N1c1ccc(NC2CCN(Cc3ccccc3)CC2)c([N+](=O)[O-])c1,-8,2,-15,0,13,-13
Cc1cc(C)c(C#N)c(SCc2nnc(-c3ccccc3[N+](=O)[O-])o2)n1,-6,18,-6,7,43*,-34
COc1ccc(CNC(=O)C(c2ccco2)N(C(=O)CNS(=O)(=O)c2ccccc2)c2ccccc2C)cc1 (centres undefined),-7,11,14,54*,7,-5
CC(C)(C)c1ccc(S(=O)(=O)N2CCSC2)cc1,-15,11,-2,1,39*,-26
COc1cc(C(c2nnnn2C2CCCC2)N2CCN(C(=O)c3ccco3)CC2)cc(OC)c1OC (centres undefined),-1,-5,14,2,-10,5
O=c1cc(NS(=O)(=O)c2ccccc2)nc(SCc2c(Cl)cccc2Cl)[nH]1,-4,19,-5,0,21,-10
O=c1cc(O)n(Cc2ccc(F)cc2)c(=O)[nH]1,-5,-16,-4,0,-16,3
CCC(C)NC(=S)N(Cc1cc2cc(C)ccc2n2nnnc12)CC(C)(C)NC(C)C (centres undefined),-2,-1,-14,0,17,-10
COc1ccc(C[C@H]2CN3C(=NC[C@H]3C)N2CCNC(=O)c2ccc(C)c(Br)c2)cc1,-11,-8,18,1,76*,-33
CCOC(=O)C1=CC[C@@H](c2ccccc2C(F)(F)F)N(S(=O)(=O)c2ccc(C)cc2)[C@H]1c1ccc(C#N)cc1,-2,10,11,1,-9,3
CN1C[C@@H]2[C@@H]3C(=O)N(Cc4ccccc4)C(=O)[C@@H]3[C@](Cc3ccccc3)(C1=O)N2C(=O)c1ccc(C(C)(C)C)cc1,-1,-3,-7,1,7,-4
CN(CCCCOc1ccc(F)cc1)Cc1ccccc1,-7,-14,15,1,12,-12
O=C(Nc1ccn(Cc2ccccc2F)n1)c1ccc(COc2ccc(Br)cc2)cc1,2,10,-8,8,33*,-21
CCOC(=O)CNC(=O)COc1coc(CN2CCN(Cc3ccccc3)CC2)cc1=O,-5,-22,14,0,-8,2
COc1ccccc1Cn1c(C)c(C(=O)NCc2cccc(C)c2)sc1=O,-8,22,0,0,1,3
COc1ccc(OC)c(NC(=O)C(C)N2c3cccc4cccc(c34)S2(=O)=O)c1 (centres undefined),3,-3,-5,8,3,9
COc1cc(CN(C)CC2CCCN(CCc3cccc(C(F)(F)F)c3)C2)ccc1O (centres undefined),-9,-12,7,0,49*,-29
Cc1ccc(C2N(c3ccccc3)C(=S)N3CCCN23)cc1 (centres undefined),-7,-4,3,0,85*,-25
Cc1c(C(=O)NCc2ccc3c(c2)OCCO3)sc(=O)n1Cc1ccc2c(c1)OCO2,-4,12,-11,1,-9,-1
CN(C)c1ccc(CNC(=O)C2(C)Cc3c(-c4ccc5c(c4)OCO5)ccnc3O2)cc1 (centres undefined),-8,-9,-1,0,-14,4
O=C(CC12CC3CC(CC(Br)(C3)C1)C2)NC1CCCC1,-15,-20,18,1,55*,-37
Cc1cc(C)c2[nH]c(C(=O)N3CCC(n4nccc4NC(=O)C4CC4)CC3)c(C)c2c1,-1,1,10,0,2,-3
Cc1cccc(NC(=O)C2CCN(S(=O)(=O)c3cccc4nonc34)CC2)c1,-1,5,-12,7,-1,1
SMILES,M1 ag,CHO-K1 Ca antag,CHO-K1 Ca PAM,M1 ag parental,M1 antag,CHRM1 PAM
COc1cc(CN2CCC(Cc3ccccc3)CC2)c([N+](=O)[O-])cc1OC,-3,-18,15,0,-17,8
CCOC(=O)N1CCC(NC(=O)C2CCCN(S(=O)(=O)c3cccnc3)C2)CC1 (centres undefined),-2,42*,-7,0,-8,3
CC(=O)N1CCc2cc(S(=O)(=O)N3CCc4ccccc4C3)ccc21,-2,-9,20,1,-6,14
Cc1cccc(NC(=O)CSc2nnc(-c3cnccn3)n2Cc2ccco2)c1,-2,29*,-8,-1,18,-9
CCCCNC(=O)COC(=O)c1c2c(nc3ccccc13)CCC2,-7,10,-8,3,9,-10
COC(=O)[C@]12CCCCC=C1N(Cc1ccccc1)C(=O)[C@H](CC(=O)NCc1ccc(OC)c(OC)c1)C2,.,6,-7,2,.,.
CN1CCN(c2nc3c(c(=O)n(C)c(=O)n3C)n2Cc2ccccc2Cl)CC1,-10,0,1,0,57*,-28
Cc1cccc(NS(=O)(=O)c2cccc(C(=O)N3CCN(C/C=C/c4ccccc4)CC3)c2)c1,-6,-18,2,4,32*,-22
Cc1nc(NC(=O)CSc2ccc(-c3nc4ccccc4[nH]3)cn2)sc1C,-7,4,5,16*,2,1
O=C(CC1CCCC1)N1CCN(S(=O)(=O)c2ccccc2)CC1,-6,-8,2,1,2,4
Cc1cccc(OCC(=O)Nc2ccc3c(c2)nc2n3CCOC2)c1,-4,-1,12,1,-8,11
CC(C)[C@H](NC(=O)C1CC(=O)N(c2ccc3c(c2)OCCO3)C1)C(=O)NC1CCCC1 (some centres undefined),-2,2,3,-1,11,-1
CCN(CC)c1ccc(S(=O)(=O)N2CCOCC2)cc1NC(=O)COC(=O)/C=C/c1ccccc1,-1,-14,12,6,32*,-13
COc1cc(CCC(=O)OCC(=O)N(CC(C)C)C2CCS(=O)(=O)C2)cc(OC)c1OC (centres undefined),-2,5,7,3,2,6
Cc1ccc(-c2nn(-c3ccccc3)cc2C(=O)Nc2ccc(C)c(S(=O)(=O)N3CCOCC3)c2)cc1,-5,24*,-14,0,-1,3
COc1ccc(C(=O)c2ccccc2O)c(O)c1,-7,24*,-4,0,-13,-6
CCOC(=O)c1c(C)n(C)c2ccc(OCC(O)CNCCc3ccccc3)cc12 (centres undefined),-8,31*,4,12,-8,6
